Records with an inconclusive call do not appear. The source made the active and inactive calls. Unless noted, calls come from the whole dose curve; as a rule, active = well fitted curve in the direction sought with a large enough effect in the repeat runs; inconclusive = weak or mixed curves; inactive = no such curve, though single readings can be large; an effect the other way counts as inactive or inconclusive.
Experiments:
[1] = A CellTox Green Cytotoxicity Assay to monitor cytotoxicity in HEK293 cells - 32 hour (AID 1224881); note: nearly all actives have a fitted effect of over 40% in size
How it was run: (§1)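 Fluorescence from a DNA-binding dye excluded by viable cells was measured repeatedly in the same HEK293 wells (600 cells/well) during continuous compound exposure at 37 C. Each assay gives one read point: 0, 8, 16, 24, 32 or 40 h.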

[2] = A CellTox Green Cytotoxicity Assay to monitor cytotoxicity in HepG2 cells - 0 hour (AID 1224882); note: nearly all actives have a fitted effect of over 35% in size
How it was run: (§2)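 Real-time cytotoxicity: fluorescence of a cell-impermeant cyanine dye binding DNA of dead HepG2 cells, measured repeatedly (0–40 h) during compound exposure at 37 C. Cells seeded 600/well with reagent, dosed after 5 h.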

[3] = A CellTox Green Cytotoxicity Assay to monitor cytotoxicity in HepG2 cells - 32 hour (AID 1224883); note: nearly all actives have a fitted effect of over 50% in size
How it was run: as §2

[4] = A CellTox Green Cytotoxicity Assay to monitor cytotoxicity in HEK293 cells - 8 hour (AID 1224884); note: nearly all actives have a fitted effect of over 35% in size
How it was run: as §1

[5] = qHTS RealTime-Glo MT Cell Viability Assay in HepG2 cells - 16 hour (AID 1224885); note: nearly all actives have a fitted effect of over 50% in size
How it was run: (§3)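 Tox21 10K library screened in qHTS format on HepG2 cells carrying RealTime-Glo reagents. Compounds were added after a 5 h preincubation, and the luminescent signal from continuous culture was measured repeatedly during 40 h treatment.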

[6] = qHTS RealTime-Glo MT Cell Viability Assay in HEK293 cells - 24 hour (AID 1224886); note: top concentration of the series differs between compounds; nearly all actives have a fitted effect of over 50% in size
How it was run: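 Luminescence generated by NanoLuc from substrate produced by living HEK293 cells served as the viability signal. Each value reflects the reading at its stated time point during continuous 40 h compound exposure at 37 C.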

[7] = qHTS RealTime-Glo MT Cell Viability Assay in HEK293 cells - 8 hour (AID 1224887); note: top concentration of the series differs between compounds; nearly all actives have a fitted effect of over 50% in size
How it was run: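 Luminescence, which tracks viable cell number through reduction of the prosubstrate to a NanoLuc substrate, was read over continuous 37 C culture. Cells (600/well) were premixed with reagent and rested 5 h before 23 nL of compound in DMSO was pinned.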

[8] = A CellTox Green Cytotoxicity Assay to monitor cytotoxicity in HEK293 cells - 16 hour (AID 1224888); note: nearly all actives have a fitted effect of over 35% in size
How it was run: as §1

[9] = qHTS assay to identify small molecule antagonists of the estrogen receptor alpha (ER-alpha) signaling pathway using the BG1 cell line in the presence of 0.1 nM 17-beta-estradiol - cell viability counter screen (AID 1259241); note: nearly all actives have a fitted effect of over 40% in size
How it was run: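 Live-cell protease activity (CellTiter-Fluor fluorescence, 30 min) was read in the same wells after VM7Luc4E2 cells had been exposed to compounds with 0.1 nM 17beta-estradiol for 22 hr at 37C.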

[10] = qHTS assay to identify small molecule antagonists of the androgen receptor (AR) signaling pathway using the MDA cell line in the presence of 0.5 nM R1881 - cell viability counter screen (AID 1259242); note: nearly all actives have a fitted effect of over 45% in size
How it was run: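 Live-cell protease activity was measured by CellTiter-Fluor fluorescence after 30 min. Before that, MDA-kb2 MMTV-luciferase cells had 16 hr at 37C without CO2, exposed to test compounds and 0.5 nM R1881 final.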

[11] = molecular target: Estrogen receptor (Homo sapiens) (UniProt P03372); test: qHTS assay to identify small molecule antagonists of the estrogen receptor alpha (ER-alpha) signaling pathway using the BG1 cell line in the presence of 0.1 nM 17-beta-estradiol (AID 1259244); note: nearly all actives have a fitted effect of over 50% in size
How it was run: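 Luciferase luminescence (ONE-Glo, 30 min at room temperature) was read after 22 hr at 37C exposure to compounds plus 17beta-estradiol at 0.1 nM final. Cells were VM7Luc4E2 with endogenous ER-alpha and an ERE-driven luciferase, pre-cultured 5 days in hormone-depleted medium.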

[12] = qHTS assay to identify small molecule phospholipidosis (PLD) inducers (AID 1259344; active = well fitted curve in the direction sought with a large enough effect; an effect the other way counts as inactive or inconclusive)
How it was run: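 Phospholipid accumulation was scored by imaging: fixed, Hoechst-counterstained HepG2 cells stained with LipidTOX Red after 24 h compound exposure at 37 C. Read-outs were pit count and pit intensity per well or per cell, with amiodarone and DMSO controls.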

[13] = qHTS assay to identify small molecule HDAC inhibitors (AID 1259364); note: top concentration of the series differs between compounds; nearly all actives have a fitted effect of over 45% in size
How it was run: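 Luminescence read after 30 min room-temperature HDAC-Glo incubation measures cellular class I/II HDAC activity. Compounds were applied for 2 hr at 37 C to HCT-116 wild-type cells seeded the day before.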

[14] = qHTS assay to identify small molecule HDAC inhibitors - cell viability counter screen (AID 1259365)
How it was run: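 HCT-116 (wild type), 1,500 cells/well, overnight 37C/5% CO2; compound in DMSO 2hr; CellTiter-Glo 30min RT; luminescence read.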

[15] = qHTS assay to identify small molecule agonists of the sonic hedgehog signaling (Shh) pathway - cell viability counter screen (AID 1259366); note: nearly all actives have a fitted effect of over 50% in size
How it was run: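 CellTiter-Fluor fluorescence read-out, 1 hr at 37C, added after 23hr compound exposure. Cells: 3T3 Gli1-Luc, an NIH/3T3 clone with stably integrated Gli1-Luc reporter, plated 4hr before compound.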

[16] = qHTS assay to identify small molecule antagonists of the sonic hedgehog signaling (Shh) pathway - cell viability counter screen (AID 1259367); note: nearly all actives have a fitted effect of over 55% in size
How it was run: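 Viability was read by CellTiter-Fluor fluorescence in the same wells, reagent added 23 hr into compound treatment and incubated 1 hr at 37C. The 3T3 Gli1-Luc reporter cells (2,000/well) received conditioned medium after compound and ran 24 hr.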

[17] = qHTS assay to identify small molecule agonists of the sonic hedgehog signaling (Shh) pathway (AID 1259368; calls by dose curve;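 note: NIH/3T3-derived 3T3Gli1-Luc cells carrying a stable Gli1-driven firefly luciferase reporter; series mostly up to about 92 µM; nearly all actives have a fitted effect of over 15% in size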)
How it was run: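 Luminescence was read after 30 min at room temperature with luciferase reagent. Before that, 3T3Gli1-Luc cells (NIH/3T3 clone, stable Gli1-Luc reporter; 2,000/well) were exposed to compounds for 24 hr at 37C, 5% CO2, compounds being added 4 hr post-plating.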

[18] = A CellTox Green Cytotoxicity Assay to monitor cytotoxicity in HepG2 cells - 8 hour (AID 1224890); note: nearly all actives have a fitted effect of over 45% in size
How it was run: as §2

[19] = qHTS RealTime-Glo MT Cell Viability Assay in HepG2 cells - 0 hour (AID 1224889); note: nearly all actives have a fitted effect of over 50% in size
How it was run: as §3

[20] = molecular target: Androgen receptor (Homo sapiens) (UniProt P10275); test: qHTS assay to identify small molecule antagonists of the androgen receptor (AR) signaling pathway using the MDA cell line in the presence of 0.5 nM R1881 (AID 1259243); note: nearly all actives have a fitted effect of over 50% in size
How it was run: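 Luminescent reporter readout (ONE-Glo, 30 min, room temperature) after 16 hr co-treatment of MDA-kb2 cells with test compounds and 0.5 nM R1881 final, at 37C without CO2. The MMTV-driven luciferase responds to both AR and GR.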

Measured: Potency

Sequence of Estrogen receptor (Homo sapiens) (P03372 whole entry, looked up): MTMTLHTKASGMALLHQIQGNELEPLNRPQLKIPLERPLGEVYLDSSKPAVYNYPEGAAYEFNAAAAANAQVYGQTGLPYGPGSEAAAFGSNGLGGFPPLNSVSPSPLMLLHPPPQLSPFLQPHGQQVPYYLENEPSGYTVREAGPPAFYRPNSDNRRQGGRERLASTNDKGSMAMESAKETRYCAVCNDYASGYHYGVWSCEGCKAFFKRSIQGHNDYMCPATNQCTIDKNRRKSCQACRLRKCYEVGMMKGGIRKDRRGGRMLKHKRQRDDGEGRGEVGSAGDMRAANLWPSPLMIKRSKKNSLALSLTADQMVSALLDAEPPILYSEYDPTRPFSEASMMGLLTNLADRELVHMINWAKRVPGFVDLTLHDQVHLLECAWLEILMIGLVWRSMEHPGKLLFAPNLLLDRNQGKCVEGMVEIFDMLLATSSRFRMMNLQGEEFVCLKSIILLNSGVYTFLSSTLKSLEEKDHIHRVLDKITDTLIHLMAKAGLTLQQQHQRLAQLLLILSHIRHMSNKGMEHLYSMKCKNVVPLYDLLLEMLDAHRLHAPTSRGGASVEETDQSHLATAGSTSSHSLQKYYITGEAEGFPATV
Sequence of Androgen receptor (Homo sapiens) (P10275 whole entry, looked up): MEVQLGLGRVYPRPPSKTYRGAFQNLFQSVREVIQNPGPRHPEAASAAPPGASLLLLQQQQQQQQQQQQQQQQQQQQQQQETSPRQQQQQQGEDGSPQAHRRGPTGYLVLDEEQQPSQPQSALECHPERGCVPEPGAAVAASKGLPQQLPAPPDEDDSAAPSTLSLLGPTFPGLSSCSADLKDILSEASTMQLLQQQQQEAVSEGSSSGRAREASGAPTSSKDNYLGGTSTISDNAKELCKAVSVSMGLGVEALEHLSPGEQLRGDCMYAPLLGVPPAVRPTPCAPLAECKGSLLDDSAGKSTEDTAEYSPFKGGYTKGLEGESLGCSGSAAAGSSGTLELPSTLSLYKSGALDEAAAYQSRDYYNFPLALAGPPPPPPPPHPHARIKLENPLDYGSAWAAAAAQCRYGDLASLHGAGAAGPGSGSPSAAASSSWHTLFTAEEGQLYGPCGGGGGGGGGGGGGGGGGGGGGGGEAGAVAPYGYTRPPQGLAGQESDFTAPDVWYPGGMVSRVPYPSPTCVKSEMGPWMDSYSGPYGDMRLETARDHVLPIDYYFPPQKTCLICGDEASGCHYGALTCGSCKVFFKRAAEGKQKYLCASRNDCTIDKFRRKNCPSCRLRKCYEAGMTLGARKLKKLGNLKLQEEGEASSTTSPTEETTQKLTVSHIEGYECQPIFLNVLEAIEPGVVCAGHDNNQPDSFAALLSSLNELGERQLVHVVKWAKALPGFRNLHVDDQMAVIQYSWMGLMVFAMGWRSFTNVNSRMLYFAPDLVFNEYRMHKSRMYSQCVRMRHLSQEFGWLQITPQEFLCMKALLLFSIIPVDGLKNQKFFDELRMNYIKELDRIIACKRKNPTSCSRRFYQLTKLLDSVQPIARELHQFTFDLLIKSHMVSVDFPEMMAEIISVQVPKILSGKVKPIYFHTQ

CCN(Cc1ccc(Cl)nc1)/C(=C/[N+](=O)[O-])NC
not listed: [18] | [19] | [20]
inactive: all other assays above

CCCCN(CCCCO)N=O
not listed: [9] | [11] | [12] | [19] | [20]
inactive: all other assays above

ClCCCN1CCN(c2cccc(Cl)c2)CC1
not listed: [10] | [11] | [12] | [15] | [20]
inactive: all other assays above

Oc1c(Cl)cccc1Cl
not listed: [10] | [12] | [16] | [20]
inactive: all other assays above

O=[N+]([O-])c1ccc(CBr)cc1
not listed: [12] | [14] | [18] | [20]
inactive: all other assays above

CN1C[C@@H](NS(=O)(=O)N(C)C)C[C@@H]2c3cccc4c3c(cn4C)C[C@H]21
not listed: [10] | [11] | [14] | [15] | [17] | [20]
inactive: all other assays above

CCOP(=O)(OCC)OP(=O)(OCC)OCC
not listed: [10] | [11] | [12] | [19]
inactive: all other assays above

CN1CCN(C(=O)O[C@H]2c3nccnc3C(=O)N2c2ccc(Cl)cn2)CC1
not listed: [11] | [14] | [19] | [20]
inactive: all other assays above

CC(C)COP(=O)(OCC(C)C)OCC(C)C
not listed: [11] | [12] | [13] | [18] | [20]
inactive: all other assays above

CS(=O)(=O)c1cc(C(F)(F)F)ccc1C(=O)c1cnoc1C1CC1
not listed: [12] | [14] | [19] | [20]
inactive: all other assays above

CC(Cl)(Cl)[N+](=O)[O-]
not listed: [12] | [18] | [19]
inactive: all other assays above

Clc1cccc(N2CCNCC2)c1
not listed: [11] | [18] | [20]
inactive: all other assays above

N#CC(O)c1ccccc1 (centres undefined)
not listed: [11] | [12] | [19] | [20]
inactive: all other assays above

O=NN1CCN(N=O)CC1
not listed: [12] | [18] | [20]
inactive: all other assays above

CC(=O)CCc1ccc2c(c1)OCO2
not listed: [12] | [14] | [16] | [19] | [20]
inactive: all other assays above

CCNc1nc(NC(C)C)nc(OC)n1
not listed: [11] | [12] | [13] | [14] | [19] | [20]
inactive: all other assays above

CC(C)[N+](=O)[O-]
not listed: [11] | [12] | [19] | [20]
inactive: all other assays above

CCCSP(=S)(OCC)Oc1ccc(Cl)cc1Cl (centres undefined)
not listed: [9] | [12] | [15] | [20]
inactive: all other assays above
